What was measured:
Conditions in all cases: concentration: 10 µM; 24 h
HCC1569 [1] = assay: cell number relative to DMSO (% of DMSO); higher = more cells (less growth inhibition / toxicity)
Method in brief: (§1)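 For HCC1569 and TDF cells, compounds at 10 µM were applied for 24 h at 37 °C in triplicate in 384-well plates. Cells were fixed in 3.7% formaldehyde, stained for H1.0 and with DAPI, and imaged at ×10 over six fields per well. The endpoint, H1.0 nuclear intensity or cell number, is shown as percent of the plate control using the median of replicates. Positional effects were smoothed for HCC1569 only.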

TDF [2] = assay: as above
Method in brief: as §1

TDF [3] = assay: H1.0 immunofluorescence intensity relative to DMSO (% of DMSO); higher = stronger H1.0 induction, active = 120 or more
Method in brief: as §1

HCC1569 [4] = assay: H1.0 immunofluorescence intensity relative to DMSO (% of DMSO); higher = stronger H1.0 induction, active = 140 or more
Method in brief: as §1
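For H1.0 immunofluorescence intensity relative to DMSO in this document: TDF is a line of transformed human dermal fibroblasts of mesenchymal origin.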
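For cell number relative to DMSO in this document: TDF denotes transformed human dermal fibroblasts of mesenchymal origin.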

| SMILES | cell number (HCC1569 [1]) | cell number (TDF [2]) | H1.0 immunofluorescence intensity (TDF [3]) | H1.0 immunofluorescence intensity (HCC1569 [4]) |
| --- | --- | --- | --- | --- |
| O=C(O)c1ccc2ccccc2c1O.OCc1cc(C(O)CNCCCCCCOCCCCc2ccccc2)ccc1O (stereo not given) [Salmeterol xinafoate] | 100 | 100 | 97.5 (inactive) | 121 (inactive) |
| O=C1CC(c2ccccc2)Oc2cc(O)cc(O)c21 (stereo not given) [Pinocembrin] | 106 | 100 | 99 (inactive) | 91.1 (inactive) |
| CSc1ccc2c(c1)N(CCC1CCCCN1C)c1ccccc1S2.Cl (stereo not given) [Thioridazine hydrochloride] | 86.6 | 90.6 | 110 (inactive) | 155 (active) |
| CN(C)CCCOc1nn(Cc2ccccc2)c2ccccc12 [Benzydamine] | 100 | 83.7 | 104 (inactive) | 103 (inactive) |
| CN(Cc1cc(Br)cc(Br)c1N)C1CCCCC1 [Bromhexine] | 98.8 | 110 | 88.6 (inactive) | 123 (inactive) |
| O=C(NC(Cc1cc(=O)[nH]c2ccccc12)C(=O)O)c1ccc(Cl)cc1 (stereo not given) [Rebamipide] | 104 | 99.7 | 93.2 (inactive) | 105 (inactive) |
| CCCCN1CCC(COC(=O)c2cc(Cl)c(N)c3c2OCCO3)CC1.Cl | 102 | 108 | 97.7 (inactive) | 104 (inactive) |
| O=C(O)C=CC(=O)O.O=C(O)C=CC(=O)O.OCCOCCN1CCN(C2=Nc3ccccc3Sc3ccccc32)CC1 [Quetiapine Fumarate] | 99.3 | 97.8 | 94.5 (inactive) | 100 (inactive) |
| O=C(O)CCCC(O)C=CC=CC=CC(O)CC=CCCCCCO (stereo not given) [20-Hydroxy-leukotriene B4] | 100 | 101 | 95.2 (inactive) | 108 (inactive) |
| Cc1cc(C(C)(C)C)c(O)c(C)c1CC1=NCCN1.Cl [Oxymetazoline.HCl] | 102 | 97.8 | 98.5 (inactive) | 98.2 (inactive) |
| Clc1ccc(CON=C(Cn2ccnc2)c2ccc(Cl)cc2Cl)c(Cl)c1 [Oxiconazole] | 99.8 | 101 | 98.4 (inactive) | 113 (inactive) |
| O=C(NC1CCNCC1)c1[nH]ncc1NC(=O)c1c(Cl)cccc1Cl | 53.5 | 31.9 | 131 (active) | 117 (inactive) |
| CCCOc1ccc2nc(NC(=O)OC)[nH]c2c1 [Oxibendazole] | 62.8 | 9.31 | 157 (active) | 154 (active) |
| COC(=O)c1ccc2c(c1)nc(NC(=O)c1ccccc1)n2CCCc1ccccc1 | 80.4 | 65.7 | 94.6 (inactive) | 88.3 (inactive) |
| CC(NC(CCc1ccccc1)C(=O)O)C(=O)N1CCCC1C(=O)O (stereo not given) [Enalaprilat] | 98.7 | 86.2 | 104 (inactive) | 96.9 (inactive) |
| COc1cc2nc(N3CCN(C(=O)c4ccco4)CC3)nc(N)c2cc1OC.Cl [Prazosin.HCl] | 107 | 105 | 92 (inactive) | 95.8 (inactive) |
| CCCCc1nc(Cl)c(CO)n1Cc1ccc(-c2ccccc2-c2nnn[n-]2)cc1.[K+] [Losartan potassium] | 102 | 90.1 | 98.1 (inactive) | 102 (inactive) |
| CCC(C)n1ncn(-c2ccc(N3CCN(c4ccc(OCC5COC(Cn6cncn6)(c6ccc(Cl)cc6Cl)O5)cc4)CC3)cc2)c1=O (stereo not given) [Itraconazole] | 79.5 | 93 | 108 (inactive) | 149 (active) |
| CC(C)(C)c1onc(OCP(=O)(O)O)c1CC(N)C(=O)O (stereo not given) | 104 | 113 | 91.2 (inactive) | 95.1 (inactive) |
| CCC(=C(c1ccccc1)c1ccc(OCCN(C)C)cc1)c1ccccc1 [Tamoxifen] | 103 | 99.1 | 97.7 (inactive) | 114 (inactive) |
| Nc1nc(=O)c2ncn(COCCO)c2[nH]1 [Acyclovir] | 98.8 | 104 | 90.2 (inactive) | 85.5 (inactive) |
| OC1(c2ccc(Cl)cc2)CCN(Cc2c[nH]c3ccccc23)CC1 | 94.6 | 93 | 106 (inactive) | 103 (inactive) |
| CCN(CC)CCCCNc1ncc2cc(-c3c(Cl)cccc3Cl)c(NC(=O)NC(C)(C)C)nc2n1 | 63.1 | 84.5 | 104 (inactive) | 115 (inactive) |
| Nc1ncnc2c1ncn2C1CCCO1 (stereo not given) | 76.9 | 96.4 | 99 (inactive) | 183 (active) |
| COCC(=O)OC1(CCN(C)CCCc2nc3ccccc3[nH]2)CCc2cc(F)ccc2C1C(C)C.Cl.Cl (stereo not given) [Mibefradil dihydrochloride] | 84.2 | 90.1 | 111 (inactive) | 124 (inactive) |

| SMILES | cell number (HCC1569 [1]) | cell number (TDF [2]) | H1.0 immunofluorescence intensity (TDF [3]) | H1.0 immunofluorescence intensity (HCC1569 [4]) |
| --- | --- | --- | --- | --- |
| C[C@@H](Nc1ncnc2[nH]c(-c3ccc(O)cc3)cc12)c1ccccc1 | 66 | 64.8 | 108 (inactive) | 139 (inactive) |
| COc1cc2ncnc(Nc3ccc(NC(=O)c4ccccc4)cc3)c2cc1OC [Aurora Kinase Inhibitor II] | 77.8 | 54.8 | 111 (inactive) | 133 (inactive) |
| OC(Cn1cncn1)(Cn1cncn1)c1ccc(F)cc1F [Fluconazole] | 102 | 100 | 93.8 (inactive) | 106 (inactive) |
| CNC(=O)C1OC(n2cnc3c(NCc4cccc(I)c4)ncnc32)C(O)C1O (stereo not given) | 102 | 114 | 87.4 (inactive) | 82.1 (inactive) |
| CCCC(=O)Oc1ccc2[nH]c(C(=O)c3cc4ccccc4[nH]3)cc2c1 [PDGF Receptor Tyrosine Kinase Inhibitor II] | 86.9 | 92.3 | 87.9 (inactive) | 165 (active) |
| CC1CN(S(=O)(=O)c2cccc3cnccc23)CCN1.Cl.Cl (stereo not given) | 111 | 109 | 86.2 (inactive) | 81.1 (inactive) |
| O=C1C(=Cc2ccc(O)c(O)c2)Oc2cc(O)ccc21 [Sulfuretine] | 98 | 102 | 93.3 (inactive) | 99.9 (inactive) |
| O=c1c(O)c(-c2cc(O)c(O)c(O)c2)oc2cc(O)ccc12 [Robinetine] | 99 | 105 | 98.3 (inactive) | 90.7 (inactive) |
| O=C1NC(=O)c2c1c(-c1ccccc1)cc1[nH]c3ccc(O)cc3c21 | 59.9 | 51.1 | 101 (inactive) | 91.4 (inactive) |
| O=C(O)c1ccccc1C(=O)Nc1ccc(-c2ccccc2)cc1 [2-[([1,1'-biphenyl]-4-ylamino)carbonyl]benzoic acid] | 104 | 99.9 | 98.7 (inactive) | 95.6 (inactive) |
| CC[C@@]1(O)C(=O)OCc2c1cc1n(c2=O)Cc2cc3c(CN(C)C)c(O)ccc3nc2-1 | 61.3 | 26.3 | 129 (active) | 142 (active) |
| CCCCc1c(-c2ccc(OC)cc2)[nH]c2nccnc12 [Aloisine, RP106] | 94.7 | 97.5 | 93.2 (inactive) | 110 (inactive) |
| CCCCCCCCC(=O)NCc1cc(OC)c(O)cc1I [N-(4-hydroxy-2-iodo-5-methoxybenzyl)nonanamide] | 96.2 | 98.9 | 93.2 (inactive) | 116 (inactive) |
| CCCCCC(O)C=CC1=C(CC=CCCCC(=O)O)C(=O)CC1 (stereo not given) [Prostaglandin B2] | 109 | 109 | 92 (inactive) | 97.4 (inactive) |
| CCC(C(=O)C(C)C(O)C(C)CCc1ccc(C)c(O)c1C(=O)[O-])C1OC(CC)(C2CCC(O)(CC)C(C)O2)CC1C.[Na+] (stereo not given) [Lasalocid A] | 79.3 | 88.5 | 105 (inactive) | 94.6 (inactive) |
| C=C1NC2(C(=O)COC(C)=O)C(CC3C4CCC5=CC(=O)C=CC5(C)C4C(O)CC32C)O1 (stereo not given) | 96.8 | 108 | 86 (inactive) | 101 (inactive) |
| CC(C)(C)NCC(O)COc1cccc2[nH]c(=O)[nH]c12.Cl (racemic) | 97.7 | 110 | 93.5 (inactive) | 97.9 (inactive) |
| CCCCCCCCCCC(=O)O [Undecanoic acid] | 104 | 100 | 113 (inactive) | 103 (inactive) |
| NC(N)=NC(=O)c1nc(Cl)c(N)nc1N [Amiloride] | 101 | 103 | 97.3 (inactive) | 102 (inactive) |
| C[C@H](CCC(=O)O)[C@H]1CC[C@H]2[C@@H]3C[C@H](O)[C@@H]4C[C@H](O)CC[C@]4(C)[C@H]3CC[C@]12C [(3alpha,5beta,6alpha)-3,6-dihydroxycholan-24-oic acid] | 101 | 98.6 | 97.3 (inactive) | 106 (inactive) |
| CC(C(=O)O)c1ccc(-c2ccccc2)c(F)c1 (stereo not given) [Flurbiprofen] | 98.6 | 101 | 97.4 (inactive) | 101 (inactive) |
| CNC1(C)C2CCC(C2)C1(C)C (stereo not given) [Mecamylamine] | 101 | 106 | 83.3 (inactive) | 107 (inactive) |
| CCN(CCO)CCCC(C)Nc1ccnc2cc(Cl)ccc12.O=S(=O)(O)O (stereo not given) | 99 | 91.2 | 102 (inactive) | 95.7 (inactive) |
| Clc1ccc(C(Cn2ccnc2)OCc2csc3c(Cl)cccc23)c(Cl)c1 (stereo not given) [Sertaconazole] | 95 | 97.9 | 91.4 (inactive) | 114 (inactive) |
| C[N+]1(CCCCC[N+]2(C)CCCC2)CCCC1.O=C([O-])C(O)C(O)C(=O)O.O=C([O-])C(O)C(O)C(=O)O [Pentolinium di[L(+)-tartrate]] | 103 | 110 | 92.6 (inactive) | 101 (inactive) |

From the supplement of paper PMC7156485
